Measured values reported in ChEMBL document CHEMBL2218924, “A broad activity screen in support of a chemogenomic map for kinase signalling research and drug discovery” (Biochem J, 2013).

Experiments:
[1] = target: Myosin light chain kinase, smooth muscle (Homo sapiens) (UniProt Q15746); conditions: at 1 µM
[2] = target: Myosin light chain kinase, smooth muscle (Homo sapiens) (UniProt Q15746); conditions: at 10 µM
[3] = target: Mitogen-activated protein kinase kinase kinase 9 (Homo sapiens) (UniProt P80192); conditions: at 1 µM
[4] = target: Mitogen-activated protein kinase kinase kinase 9 (Homo sapiens) (UniProt P80192); conditions: at 10 µM
[5] = target: Ribosomal protein S6 kinase alpha-5 (Homo sapiens) (UniProt O75582); conditions: at 1 µM
[6] = target: Ribosomal protein S6 kinase alpha-5 (Homo sapiens) (UniProt O75582); conditions: at 10 µM
[7] = target: Ribosomal protein S6 kinase alpha-4 (Homo sapiens) (UniProt O75676); conditions: at 1 µM
[8] = target: Ribosomal protein S6 kinase alpha-4 (Homo sapiens) (UniProt O75676); conditions: at 10 µM
[9] = target: SRSF protein kinase 3 (Homo sapiens) (UniProt Q9UPE1); conditions: at 1 µM
[10] = target: SRSF protein kinase 3 (Homo sapiens) (UniProt Q9UPE1); conditions: at 10 µM
[11] = target: T1, Serine/threonine-protein kinase 4 (Homo sapiens) (UniProt Q13043); conditions: at 1 µM
T1 sequence (whole entry): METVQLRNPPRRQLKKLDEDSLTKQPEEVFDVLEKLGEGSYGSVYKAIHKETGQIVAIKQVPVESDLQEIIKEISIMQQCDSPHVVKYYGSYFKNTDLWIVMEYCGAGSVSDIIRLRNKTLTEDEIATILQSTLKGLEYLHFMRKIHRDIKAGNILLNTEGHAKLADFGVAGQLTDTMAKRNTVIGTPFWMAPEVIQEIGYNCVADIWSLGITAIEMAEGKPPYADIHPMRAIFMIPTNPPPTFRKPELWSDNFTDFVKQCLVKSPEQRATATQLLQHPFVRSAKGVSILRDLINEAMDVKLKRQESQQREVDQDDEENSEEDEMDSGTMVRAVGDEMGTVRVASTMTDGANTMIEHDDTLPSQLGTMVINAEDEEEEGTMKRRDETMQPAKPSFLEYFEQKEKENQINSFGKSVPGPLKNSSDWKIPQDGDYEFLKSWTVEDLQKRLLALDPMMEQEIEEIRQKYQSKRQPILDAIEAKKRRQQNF

[12] = target: T1, Serine/threonine-protein kinase 4 (Homo sapiens); conditions: at 10 µM
[13] = target: T2, Serine/threonine-protein kinase 3 (Homo sapiens) (UniProt Q13188); conditions: at 1 µM
T2 sequence (whole entry): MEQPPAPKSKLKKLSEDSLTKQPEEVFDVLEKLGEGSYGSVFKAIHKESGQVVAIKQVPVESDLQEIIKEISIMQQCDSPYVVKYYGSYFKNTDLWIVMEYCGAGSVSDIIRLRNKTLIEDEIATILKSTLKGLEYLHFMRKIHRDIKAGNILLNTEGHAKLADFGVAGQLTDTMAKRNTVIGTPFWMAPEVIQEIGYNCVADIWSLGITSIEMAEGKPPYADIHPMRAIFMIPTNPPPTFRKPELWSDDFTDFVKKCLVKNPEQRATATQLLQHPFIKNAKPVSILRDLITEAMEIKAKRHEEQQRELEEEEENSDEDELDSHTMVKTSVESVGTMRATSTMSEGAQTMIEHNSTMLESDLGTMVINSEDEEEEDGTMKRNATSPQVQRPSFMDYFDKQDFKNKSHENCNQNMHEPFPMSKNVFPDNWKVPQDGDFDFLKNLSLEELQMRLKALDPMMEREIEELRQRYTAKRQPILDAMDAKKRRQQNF

[14] = target: T2, Serine/threonine-protein kinase 3 (Homo sapiens); conditions: at 10 µM
[15] = target: Serine/threonine-protein kinase 24 (Homo sapiens) (UniProt Q9Y6E0); conditions: at 1 µM
[16] = target: Serine/threonine-protein kinase 24 (Homo sapiens) (UniProt Q9Y6E0); conditions: at 10 µM
[17] = target: Serine/threonine-protein kinase MRCK alpha (Homo sapiens) (UniProt Q5VT25); conditions: at 1 µM
[18] = target: Serine/threonine-protein kinase MRCK alpha (Homo sapiens) (UniProt Q5VT25); conditions: at 10 µM
[19] = target: Serine/threonine-protein kinase MRCK beta (Homo sapiens) (UniProt Q9Y5S2); conditions: at 1 µM
[20] = target: Serine/threonine-protein kinase MRCK beta (Homo sapiens) (UniProt Q9Y5S2); conditions: at 10 µM

Mitogen-activated protein kinase kinase kinase 9 (Homo sapiens), sequence (P80192 whole entry, looked up): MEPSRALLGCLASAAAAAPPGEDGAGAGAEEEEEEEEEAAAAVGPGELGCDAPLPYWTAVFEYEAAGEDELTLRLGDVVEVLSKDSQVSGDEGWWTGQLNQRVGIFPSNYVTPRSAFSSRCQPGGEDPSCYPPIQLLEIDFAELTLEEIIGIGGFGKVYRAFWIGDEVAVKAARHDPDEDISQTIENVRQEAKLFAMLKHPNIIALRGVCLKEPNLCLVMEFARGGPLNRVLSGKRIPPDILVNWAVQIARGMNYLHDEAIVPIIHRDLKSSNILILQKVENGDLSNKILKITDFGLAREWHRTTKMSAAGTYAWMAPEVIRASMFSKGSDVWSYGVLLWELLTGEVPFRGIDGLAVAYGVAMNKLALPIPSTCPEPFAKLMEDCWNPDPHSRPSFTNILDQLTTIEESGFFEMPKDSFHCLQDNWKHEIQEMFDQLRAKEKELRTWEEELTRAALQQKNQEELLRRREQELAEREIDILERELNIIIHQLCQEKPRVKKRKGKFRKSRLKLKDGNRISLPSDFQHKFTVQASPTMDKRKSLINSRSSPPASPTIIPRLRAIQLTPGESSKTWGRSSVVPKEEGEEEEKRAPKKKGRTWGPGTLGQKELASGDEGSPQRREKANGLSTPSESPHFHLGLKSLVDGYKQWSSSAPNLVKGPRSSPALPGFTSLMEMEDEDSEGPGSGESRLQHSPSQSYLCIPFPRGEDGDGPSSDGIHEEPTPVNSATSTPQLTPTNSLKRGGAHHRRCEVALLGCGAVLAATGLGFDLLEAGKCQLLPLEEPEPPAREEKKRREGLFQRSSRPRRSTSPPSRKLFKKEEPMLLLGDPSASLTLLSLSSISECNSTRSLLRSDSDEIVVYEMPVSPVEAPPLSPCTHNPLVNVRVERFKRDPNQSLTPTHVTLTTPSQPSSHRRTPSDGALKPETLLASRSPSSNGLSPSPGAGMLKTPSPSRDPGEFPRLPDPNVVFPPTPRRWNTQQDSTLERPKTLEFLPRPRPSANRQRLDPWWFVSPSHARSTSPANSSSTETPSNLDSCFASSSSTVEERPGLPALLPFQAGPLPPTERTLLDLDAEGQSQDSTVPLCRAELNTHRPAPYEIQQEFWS
SRSF protein kinase 3 (Homo sapiens), sequence (Q9UPE1 whole entry): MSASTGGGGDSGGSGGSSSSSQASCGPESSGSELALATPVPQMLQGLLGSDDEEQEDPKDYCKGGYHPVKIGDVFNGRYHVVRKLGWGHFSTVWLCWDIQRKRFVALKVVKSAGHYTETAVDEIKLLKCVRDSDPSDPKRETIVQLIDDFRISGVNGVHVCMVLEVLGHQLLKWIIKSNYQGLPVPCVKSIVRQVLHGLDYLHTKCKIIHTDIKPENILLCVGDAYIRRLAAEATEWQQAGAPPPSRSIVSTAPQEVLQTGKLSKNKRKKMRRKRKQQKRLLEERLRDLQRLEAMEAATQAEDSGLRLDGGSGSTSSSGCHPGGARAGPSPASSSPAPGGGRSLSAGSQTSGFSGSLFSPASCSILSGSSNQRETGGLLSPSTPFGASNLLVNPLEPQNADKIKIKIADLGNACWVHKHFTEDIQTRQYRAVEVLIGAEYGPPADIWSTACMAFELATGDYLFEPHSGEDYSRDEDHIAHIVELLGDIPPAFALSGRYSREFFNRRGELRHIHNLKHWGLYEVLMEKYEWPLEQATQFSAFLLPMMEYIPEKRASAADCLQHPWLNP
Serine/threonine-protein kinase MRCK beta (Homo sapiens), sequence (Q9Y5S2 whole entry): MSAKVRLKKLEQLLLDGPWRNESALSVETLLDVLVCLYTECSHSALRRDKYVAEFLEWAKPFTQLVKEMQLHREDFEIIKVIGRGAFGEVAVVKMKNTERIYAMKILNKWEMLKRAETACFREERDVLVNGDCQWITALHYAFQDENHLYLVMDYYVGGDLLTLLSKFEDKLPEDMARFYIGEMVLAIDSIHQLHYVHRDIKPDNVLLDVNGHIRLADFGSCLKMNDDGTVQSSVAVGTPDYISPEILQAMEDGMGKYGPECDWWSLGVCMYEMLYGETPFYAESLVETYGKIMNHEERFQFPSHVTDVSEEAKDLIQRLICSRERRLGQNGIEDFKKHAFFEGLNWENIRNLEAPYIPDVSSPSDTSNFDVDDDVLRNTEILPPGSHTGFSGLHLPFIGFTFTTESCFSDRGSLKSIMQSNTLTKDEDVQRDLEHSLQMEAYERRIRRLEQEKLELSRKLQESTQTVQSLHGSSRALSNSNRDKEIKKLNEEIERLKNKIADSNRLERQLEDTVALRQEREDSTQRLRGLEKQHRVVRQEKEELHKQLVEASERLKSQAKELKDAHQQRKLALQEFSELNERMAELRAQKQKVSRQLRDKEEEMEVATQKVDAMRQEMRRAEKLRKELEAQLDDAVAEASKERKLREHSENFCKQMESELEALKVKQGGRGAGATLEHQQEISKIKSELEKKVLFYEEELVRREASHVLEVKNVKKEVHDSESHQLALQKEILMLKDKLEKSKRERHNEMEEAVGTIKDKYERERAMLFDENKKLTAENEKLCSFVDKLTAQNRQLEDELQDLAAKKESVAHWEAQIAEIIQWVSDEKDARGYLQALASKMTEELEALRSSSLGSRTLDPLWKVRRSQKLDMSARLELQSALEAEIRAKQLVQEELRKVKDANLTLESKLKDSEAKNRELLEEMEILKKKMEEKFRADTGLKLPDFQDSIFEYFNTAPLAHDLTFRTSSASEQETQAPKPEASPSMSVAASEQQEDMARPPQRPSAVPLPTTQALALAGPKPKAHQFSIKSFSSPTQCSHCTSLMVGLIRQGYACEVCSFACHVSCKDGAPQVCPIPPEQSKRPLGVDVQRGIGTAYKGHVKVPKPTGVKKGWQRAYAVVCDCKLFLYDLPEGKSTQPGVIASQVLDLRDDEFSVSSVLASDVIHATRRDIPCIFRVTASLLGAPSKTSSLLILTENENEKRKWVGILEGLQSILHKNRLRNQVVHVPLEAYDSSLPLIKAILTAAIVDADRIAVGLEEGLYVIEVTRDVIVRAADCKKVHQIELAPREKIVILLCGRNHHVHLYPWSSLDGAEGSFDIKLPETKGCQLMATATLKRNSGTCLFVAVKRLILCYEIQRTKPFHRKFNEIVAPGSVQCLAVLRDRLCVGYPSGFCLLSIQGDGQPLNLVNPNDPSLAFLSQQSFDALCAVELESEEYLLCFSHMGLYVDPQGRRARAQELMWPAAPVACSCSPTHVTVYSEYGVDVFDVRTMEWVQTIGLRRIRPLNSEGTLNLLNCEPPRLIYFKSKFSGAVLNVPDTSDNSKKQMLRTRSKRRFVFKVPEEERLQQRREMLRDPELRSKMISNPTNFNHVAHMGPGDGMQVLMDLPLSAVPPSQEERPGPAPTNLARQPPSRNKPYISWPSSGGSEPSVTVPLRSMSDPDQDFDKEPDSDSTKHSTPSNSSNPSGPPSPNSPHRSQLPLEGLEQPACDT
Serine/threonine-protein kinase 24 (Homo sapiens), sequence (Q9Y6E0 whole entry, looked up): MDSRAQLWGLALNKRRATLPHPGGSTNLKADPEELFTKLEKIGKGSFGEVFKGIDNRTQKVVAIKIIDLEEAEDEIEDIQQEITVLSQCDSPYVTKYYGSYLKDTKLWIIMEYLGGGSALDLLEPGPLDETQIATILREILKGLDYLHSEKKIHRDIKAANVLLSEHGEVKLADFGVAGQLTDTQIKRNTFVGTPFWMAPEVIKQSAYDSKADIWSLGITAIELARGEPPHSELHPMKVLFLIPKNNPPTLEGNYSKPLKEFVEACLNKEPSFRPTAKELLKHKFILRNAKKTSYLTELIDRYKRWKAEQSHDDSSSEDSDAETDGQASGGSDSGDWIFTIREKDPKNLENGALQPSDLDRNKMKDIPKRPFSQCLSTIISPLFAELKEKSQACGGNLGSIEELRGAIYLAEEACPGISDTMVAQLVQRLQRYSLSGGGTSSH
Ribosomal protein S6 kinase alpha-5 (Homo sapiens), sequence (O75582 whole entry, looked up): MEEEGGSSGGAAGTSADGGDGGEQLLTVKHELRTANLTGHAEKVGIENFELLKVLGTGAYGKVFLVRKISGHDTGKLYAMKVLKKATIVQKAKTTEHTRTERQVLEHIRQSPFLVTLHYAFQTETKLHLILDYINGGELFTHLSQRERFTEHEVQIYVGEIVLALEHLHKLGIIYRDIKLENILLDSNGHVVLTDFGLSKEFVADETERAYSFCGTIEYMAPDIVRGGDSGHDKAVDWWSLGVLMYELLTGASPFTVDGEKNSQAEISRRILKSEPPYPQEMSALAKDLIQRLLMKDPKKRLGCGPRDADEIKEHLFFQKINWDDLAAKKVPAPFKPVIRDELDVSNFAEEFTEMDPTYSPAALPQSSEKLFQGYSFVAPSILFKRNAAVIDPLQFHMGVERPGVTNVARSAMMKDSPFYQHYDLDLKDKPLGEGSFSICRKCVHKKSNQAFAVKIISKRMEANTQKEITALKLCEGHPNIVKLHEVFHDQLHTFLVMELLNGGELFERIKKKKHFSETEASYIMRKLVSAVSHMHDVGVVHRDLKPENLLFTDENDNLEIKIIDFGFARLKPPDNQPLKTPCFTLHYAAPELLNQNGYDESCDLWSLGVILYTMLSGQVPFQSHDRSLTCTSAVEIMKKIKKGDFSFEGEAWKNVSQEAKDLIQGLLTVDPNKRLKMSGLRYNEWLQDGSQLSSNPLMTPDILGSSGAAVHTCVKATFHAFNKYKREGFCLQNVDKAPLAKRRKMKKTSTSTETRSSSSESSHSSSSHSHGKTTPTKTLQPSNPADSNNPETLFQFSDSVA

Structure (SMILES)	residual activity [1] [%]	residual activity [2] [%]	residual activity [3] [%]	residual activity [4] [%]	residual activity [5] [%]	residual activity [6] [%]	residual activity [7] [%]	residual activity [8] [%]	residual activity [9] [%]	residual activity [10] [%]	residual activity [11] [%]	residual activity [12] [%]	residual activity [13] [%]	residual activity [14] [%]	residual activity [15] [%]	residual activity [16] [%]	residual activity [17] [%]	residual activity [18] [%]	residual activity [19] [%]	residual activity [20] [%]
O=C1NC(=O)c2c1c1c3ccccc3n3c1c1c2c2ccccc2n1C1CCC3O1	90	65	1	2	41	33	56	64	99	96	19	-1	10	12	80	65	–	–	–	–
COc1ccc2c(c[n+](C)c3c4cc5c(cc4ccc23)OCO5)c1OC	78	–	–	81	–	–	–	94	110	66	92	98	–	94	73	73	85	84	90	81
C[S+]([O-])c1ccc(-c2nc(-c3ccc(F)cc3)c(-c3ccncc3)[nH]2)cc1 (configuration not stated)	118	89	101	–	97	98	102	81	102	101	111	109	104	93	115	102	106	119	113	110
O=c1[nH]c2ccccc2n1C1CCN(Cc2ccc(-c3nc4cc5[nH]cnc5cc4nc3-c3ccccc3)cc2)CC1	76	4	98	100	132	106	106	96	112	91	102	80	106	80	72	80	122	128	96	82
CC(C)[C@H](CO)Nc1nc(Nc2cccc(Cl)c2)c2ncn(C(C)C)c2n1	–	46	10	1	–	–	95	62	73	17	63	30	–	–	58	20	–	–	98	88
O=[N+]([O-])/C=C/c1ccc2c(c1)OCO2	89	82	100	111	125	110	90	101	120	93	101	–	104	91	77	75	106	100	83	89
COc1cc2ncnc(Nc3ccc(OCc4ccccc4)cc3)c2cc1OC	84	90	81	56	–	–	99	101	122	89	95	104	111	81	70	90	121	117	95	95
COc1ccc2c(c1)/C(=C/c1cnc[nH]1)C(=O)N2	–	–	25	4	–	–	63	19	–	–	–	–	16	3	–	–	129	100	–	–
